# From PubChem BioAssay (NCATS)
# Results filed as inconclusive are left out. Entries that show only a call come without a potency. The source made the active and inactive calls. Unless noted, the call rests on the fitted dose curve; in most records, active means well fitted curve in the direction sought with a large enough effect; inconclusive means small, poorly fitted or top-dose-only effect, or another doubt; inactive means no such curve, though single readings can be large; an effect the other way counts as inactive or inconclusive.
# Tests used:
# [1] = molecular target: Voltage-gated inwardly rectifying potassium channel KCNH2 (Homo sapiens) (UniProt Q12809); experiment: qHTS Assay for Small Molecule Inhibitors of the Human hERG Channel Activity (AID 588834);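 further: top concentration of the series differs between compounds; lower thallium flux fluorescence means stronger hERG block; nearly all actives have a fitted effect of over 50% in size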
# Sequence of Voltage-gated inwardly rectifying potassium channel KCNH2 (Homo sapiens) (Q12809 whole entry, looked up): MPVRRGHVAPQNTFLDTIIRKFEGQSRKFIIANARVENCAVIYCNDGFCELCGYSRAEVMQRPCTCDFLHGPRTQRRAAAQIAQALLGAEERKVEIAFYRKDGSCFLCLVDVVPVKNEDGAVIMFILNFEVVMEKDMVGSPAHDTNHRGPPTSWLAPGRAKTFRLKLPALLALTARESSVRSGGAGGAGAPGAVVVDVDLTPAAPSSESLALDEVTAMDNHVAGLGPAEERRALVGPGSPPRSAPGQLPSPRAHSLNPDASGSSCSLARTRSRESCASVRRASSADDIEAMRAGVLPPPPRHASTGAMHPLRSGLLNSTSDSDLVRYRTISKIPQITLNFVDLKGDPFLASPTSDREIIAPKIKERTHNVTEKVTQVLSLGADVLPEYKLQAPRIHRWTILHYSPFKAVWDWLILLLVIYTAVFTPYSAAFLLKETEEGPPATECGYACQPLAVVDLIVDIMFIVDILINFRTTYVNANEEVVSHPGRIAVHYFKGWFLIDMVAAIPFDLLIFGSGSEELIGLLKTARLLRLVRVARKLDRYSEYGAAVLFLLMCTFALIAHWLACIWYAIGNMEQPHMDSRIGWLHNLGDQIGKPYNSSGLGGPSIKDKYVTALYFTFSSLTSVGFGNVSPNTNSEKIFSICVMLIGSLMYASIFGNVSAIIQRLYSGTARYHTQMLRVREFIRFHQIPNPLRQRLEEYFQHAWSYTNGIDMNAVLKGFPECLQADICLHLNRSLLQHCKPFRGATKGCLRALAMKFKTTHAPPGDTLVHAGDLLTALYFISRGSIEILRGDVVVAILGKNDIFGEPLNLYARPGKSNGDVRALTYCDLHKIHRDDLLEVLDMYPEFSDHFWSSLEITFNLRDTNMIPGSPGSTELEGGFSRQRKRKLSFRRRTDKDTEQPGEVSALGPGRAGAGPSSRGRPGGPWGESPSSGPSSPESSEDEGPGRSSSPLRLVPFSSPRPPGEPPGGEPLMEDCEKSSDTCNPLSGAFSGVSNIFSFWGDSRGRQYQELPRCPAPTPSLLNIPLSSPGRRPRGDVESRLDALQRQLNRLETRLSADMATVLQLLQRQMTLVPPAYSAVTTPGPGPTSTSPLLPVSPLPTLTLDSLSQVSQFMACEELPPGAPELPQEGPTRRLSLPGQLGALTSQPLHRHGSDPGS
# Method in brief: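 U2OS cells BacMam-transduced with hERG, 2000 cells/well, compound ~10 min at 37 °C before stimulation buffer. FluxOR thallium flux fluorescence read kinetically on FDSS; decrease indicates block; AC50 from Hill fits.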
# [2] = molecular target: Luciferin 4-monooxygenase (Photinus pyralis) (UniProt P08659); experiment: Biochemical firefly luciferase enzyme assay for NPC (AID 624030);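 further: purified P. pyralis luciferase at 10 nM with luciferin and ATP substrate; series mostly up to about 59 µM; nearly all actives have a fitted effect of over 70% in size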
# Sequence of Luciferin 4-monooxygenase (Photinus pyralis) (P08659 whole entry, looked up): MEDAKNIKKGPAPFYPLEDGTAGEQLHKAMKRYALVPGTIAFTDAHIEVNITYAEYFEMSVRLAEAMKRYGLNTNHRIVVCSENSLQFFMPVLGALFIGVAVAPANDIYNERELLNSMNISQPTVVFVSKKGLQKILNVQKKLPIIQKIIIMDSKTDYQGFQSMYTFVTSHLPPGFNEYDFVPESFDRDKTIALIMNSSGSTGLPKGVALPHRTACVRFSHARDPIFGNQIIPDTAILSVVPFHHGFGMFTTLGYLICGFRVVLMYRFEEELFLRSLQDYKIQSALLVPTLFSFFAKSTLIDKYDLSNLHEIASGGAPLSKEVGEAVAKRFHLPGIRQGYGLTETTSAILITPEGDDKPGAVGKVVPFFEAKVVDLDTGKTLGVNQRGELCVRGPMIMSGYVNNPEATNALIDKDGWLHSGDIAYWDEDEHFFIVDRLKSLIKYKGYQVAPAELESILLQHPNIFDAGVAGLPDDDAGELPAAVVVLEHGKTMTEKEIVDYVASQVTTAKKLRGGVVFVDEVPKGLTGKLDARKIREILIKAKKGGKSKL
# Method in brief: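 Counter-screen for direct inhibition of the luciferase enzyme by approved-drug library compounds, run at 10 nM enzyme in 50 mM Tris acetate (final). Luminescence was read within 5 min of enzyme-buffer addition and normalized to PTC124 versus DMSO (0%).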
# [3] = S16 Schwann cell viability assay (CellTiter-Glo assay) (AID 624031);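 further: cellular ATP luminescence as a viability measure; series mostly up to about 58 µM; nearly all actives have a fitted effect of over 70% in size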
# Method in brief: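 Native S16 rat Schwann cells in DMEM/10% FBS without phenol red were incubated overnight, then exposed to compounds for 24 h at 37 °C/5% CO2. Viability was read as ATP luminescence (CellTiter-Glo), normalized to no-cell wells and DMSO (0%).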
# [4] = S16 Schwann cell PMP22 intronic element firefly luciferase assay (AID 624032); further: nearly all actives have a fitted effect of over 30% in size; further: potency means the concentration at half of the fitted maximal effect
# Method in brief: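 Rat S16 Schwann cells stably carrying a PMP22 intronic element-driven Fluc reporter were seeded overnight, then exposed to compounds for 24 h at 37 °C. Luminescence was normalized to PTC124 (positive control) and DMSO (0% activity).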
# [5] = molecular target: Glutaminase kidney isoform, mitochondrial (Homo sapiens) (UniProt O94925); experiment: qHTS for Inhibitors of Glutaminase (GLS): LOPAC Validation (AID 624146);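 further: glutamate product detected by oxidase and peroxidase coupled Amplex red fluorescence gain; series mostly up to about 46 µM; nearly all actives have a fitted effect of over 60% in size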
# Sequence of Glutaminase kidney isoform, mitochondrial (Homo sapiens) (O94925 whole entry, looked up, canonical isoform): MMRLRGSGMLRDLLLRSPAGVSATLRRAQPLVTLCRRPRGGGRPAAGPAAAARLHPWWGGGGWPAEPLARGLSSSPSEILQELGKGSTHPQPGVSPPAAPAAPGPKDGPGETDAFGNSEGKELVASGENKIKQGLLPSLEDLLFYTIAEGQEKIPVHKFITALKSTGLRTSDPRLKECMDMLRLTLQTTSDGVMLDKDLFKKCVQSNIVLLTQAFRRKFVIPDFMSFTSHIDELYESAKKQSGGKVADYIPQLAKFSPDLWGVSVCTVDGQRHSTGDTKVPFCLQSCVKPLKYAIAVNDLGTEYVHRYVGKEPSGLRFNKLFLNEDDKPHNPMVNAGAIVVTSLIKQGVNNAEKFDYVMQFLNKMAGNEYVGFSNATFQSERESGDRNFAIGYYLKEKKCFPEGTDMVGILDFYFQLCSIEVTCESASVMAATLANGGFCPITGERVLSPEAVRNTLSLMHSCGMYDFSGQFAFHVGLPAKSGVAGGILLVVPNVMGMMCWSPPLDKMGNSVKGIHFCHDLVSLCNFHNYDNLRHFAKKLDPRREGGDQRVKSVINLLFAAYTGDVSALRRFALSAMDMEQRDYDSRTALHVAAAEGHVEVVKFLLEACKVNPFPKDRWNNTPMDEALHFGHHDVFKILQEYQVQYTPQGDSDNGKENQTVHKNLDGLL
# Method in brief: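 Two-point fluorescence kinetic (t0, 30 min RT) for hKGA; glutamate detected via glutamate oxidase–HRP–Amplex Red. Substrate: 1 mM L-glutamine solution; buffer 45 mM KH2PO4, pH 8.2.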
# [6] = qHTS of Trypanosoma Brucei Inhibitors: LOPAC Validation (AID 624147)
# Method in brief: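 TbPYK + substrate in 50 mM TEA pH 7.2, 100 mM KCl, 10 mM MgCl2, 0.05% BSA, 0.01% Tween-20; cpd pinned; ADP 130 uM final; 45 min RT; Kinase-Glo Plus 10 min; luminescence endpoint.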
# [7] = molecular target: Glucagon-like peptide 1 receptor (Homo sapiens) (UniProt P43220); experiment: qHTS of GLP-1 Receptor Agonists: LOPAC Validation (AID 624148);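 further: higher luminescence signal means agonism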
# Sequence of Glucagon-like peptide 1 receptor (Homo sapiens) (P43220 whole entry, looked up): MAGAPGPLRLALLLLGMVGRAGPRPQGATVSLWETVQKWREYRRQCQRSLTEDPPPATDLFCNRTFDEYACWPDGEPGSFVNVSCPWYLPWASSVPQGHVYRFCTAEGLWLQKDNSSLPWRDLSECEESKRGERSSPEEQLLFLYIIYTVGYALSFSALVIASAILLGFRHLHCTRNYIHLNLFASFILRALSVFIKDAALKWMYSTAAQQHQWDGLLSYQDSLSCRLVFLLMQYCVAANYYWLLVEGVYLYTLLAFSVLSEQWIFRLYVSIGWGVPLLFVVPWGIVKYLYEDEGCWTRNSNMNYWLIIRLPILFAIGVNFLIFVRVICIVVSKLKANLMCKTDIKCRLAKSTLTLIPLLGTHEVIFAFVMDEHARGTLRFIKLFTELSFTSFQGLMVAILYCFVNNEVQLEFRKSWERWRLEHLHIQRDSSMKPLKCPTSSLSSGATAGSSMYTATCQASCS
# Method in brief: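 HEK293 cells stably co-expressing a cAMP-responsive luciferase reporter and a hypersensitive GLP-1R were plated 12 h at 37 °C and exposed to compounds for 4-6 hr at 37 °C, 5% CO2. Luminescence was read 12 min after adding detection reagent.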
# [8] = qHTS of Nrf2 Activators: LOPAC Validation (AID 624149)
# Method in brief: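 ARE reporter activation measured in AREc32 firefly luciferase cells after 24 hr compound exposure; Steady-Glo luminescence.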
# [9] = HTS Assay for Allosteric Antagonists of the Human D2 Dopamine Receptor: Hit Validation in HTRF (AID 624455);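 further: stable D1 dopamine receptor cell line scored for blocking the D1 response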
# Method in brief: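 Signal from an HTRF read-out in D1-expressing stable cells gave hit activity as inhibition of the D1 response.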
# [10] = S16 Schwann cell PMP22 intronic element beta-lactamase assay (AID 624044; calls by dose curve; further: nearly all actives have a fitted effect of over 15% in size)
# Method in brief: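 Rat S16 Schwann cells with beta-Lac driven by a PMP22 intronic element, compound-treated 24 h at 37 °C. LiveBLAzer FRET B/G read: 460 nm normalized to potassium clavulanate vs DMSO; 535 nm FRET as viability; concentration-effect curves classified.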
# [11] = Cytotoxicity counterscreen for NFkB agonists and antagonists (AID 624476);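 further: cells exposed to compound for 48 hours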
# [12] = qHTS Assay for Identification of Small Molecule Agonists for NFkB Signaling Pathway. (AID 624478);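 further: compounds tested together with TNF alpha at its EC50 of 10 pM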
# Method in brief: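 Cells carrying an NFkB response element-driven beta-lactamase gene are co-treated with compound and 10 pM TNF alpha for 5 h, and reporter activity is then read as 460 and 530 nm fluorescence.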
# [13] = qHTS Assay for Identification of Small Molecule Antagonists for NFkB Signaling Pathway. (AID 624479; calls by dose curve;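 further: pathway stimulated with TNF alpha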)
smiles,measurement,setting,value
CCS(=O)(=O)C(C)(C)S(=O)(=O)CC,Potency,[1],inactive
same,Potency,[2],inactive
same,Potency,[3],inactive
same,Potency,[4],inactive
COC(=O)C1=CCCN(C)C1,Potency,[1],inactive
same,Potency,[2],inactive
same,Potency,[3],inactive
same,Potency,[4],inactive
same,outcome,[5],inactive
same,outcome,[6],inactive
same,outcome,[7],inactive
same,outcome,[8],inactive
same,Potency,[9],inactive
O=C(N[C@@H]1N=C(c2ccccc2F)c2cccc3c2N(CC3)C1=O)c1cc2ccccc2[nH]1,Potency,[2],inactive
COc1ccc(C(=O)N2CCCC2=O)cc1,Potency,[1],inactive
same,Potency,[2],inactive
same,Potency,[3],inactive
same,Potency,[4],inactive
same,outcome,[5],inactive
same,outcome,[7],inactive
same,outcome,[8],inactive
same,Potency,[9],inactive
C[N+](C)(C)CCCCCCCCCC[N+](C)(C)C,Potency,[2],inactive
Cc1nc2ccccc2c(=O)n1-c1ccccc1Cl,Potency,[2],inactive
C#C[C@]1(O)CC[C@H]2[C@@H]3CCC4=CC(=O)CCC4=C3C=C[C@@]21CC,Potency,[1],inactive
same,Potency,[2],inactive
same,Potency,[10],inactive
CC(CC(C#N)(c1ccccc1)c1ccccc1)N(C)C (stereo unspecified),Potency,[2],inactive
CCN(Cc1ccc(Cl)nc1)/C(=C/[N+](=O)[O-])NC,Potency,[1],inactive
same,Potency,[2],inactive
same,Potency,[3],inactive
same,Potency,[4],inactive
COc1cc(CC(C)N)cc2c1OCO2 (stereo unspecified),Potency,[2],inactive
COc1ccc2c(C(=O)c3ccc(Cl)cc3)c(C)n(CC(=O)O)c2c1,Potency,[2],inactive
CCOC(=O)c1ncn2c1CN(C)C(=O)c1c(I)cccc1-2,Potency,[2],inactive
CCOC(=O)NC(C)(C)Cc1ccc(Cl)cc1,Potency,[2],inactive
CC(C)(O)C(Cl)(Cl)Cl,Potency,[2],inactive
same,Potency,[3],inactive
same,Potency,[4],inactive
COc1ccc(OC)c(CC(C)N)c1 (stereo unspecified),Potency,[2],inactive
CC(=O)OC1(c2ccccc2)CCN(CCc2ccccc2)CC1,Potency,[2],inactive
CN1C(=O)CN=C(c2ccccc2)c2cc(Cl)ccc21,Potency,[2],inactive
CCC1(c2ccccc2)CCC(=O)NC1=O (stereo unspecified),Potency,[2],inactive
same,Potency,[3],inactive
same,Potency,[4],inactive
CC1N=C(N)OC1c1ccccc1 (stereo unspecified),Potency,[2],inactive
Cc1ccc(O)cc1,Potency,[2],inactive
CN1C(=O)[C@@H](NC(=O)c2cc3ccccc3[nH]2)N=C(c2ccccc2)c2ccccc21,Potency,[2],inactive
same,Potency,[3],inactive
Cc1cccc(Cc2cnc[nH]2)c1C,Potency,[2],inactive
c1ccc2nc(N3CCNCC3)ccc2c1,Potency,[2],inactive
same,Potency,[3],inactive
same,Potency,[4],inactive
O=C1NCN(c2ccccc2)C12CCN(CCCOc1ccc(F)cc1)CC2,Potency,[2],inactive
same,Potency,[3],inactive
O=C(O)Cc1ccccc1,Potency,[2],inactive
c1ccc2c(c1)Sc1ccccc1N2CC1CN2CCC1CC2 (stereo unspecified),Potency,[2],inactive
CNC(C)Cc1ccc2c(c1)OCO2 (stereo unspecified),Potency,[2],inactive
CCN(CC)Cc1nccn1-c1ccc([N+](=O)[O-])cc1C(=O)c1ccccc1Cl,Potency,[2],inactive
Cc1c(Cl)c(=O)oc2cc(OP(=O)(OCCCl)OCCCl)ccc12,Potency,[2],inactive
same,Potency,[3],inactive
same,Potency,[4],12.8 µM (active)
CC[C@H]1C[C@H]2[C@@H]3CCC4=CC(=O)CC[C@@H]4[C@H]3CC[C@]2(C)[C@H]1O,Potency,[2],inactive
O=C(O)CCCCCCNC1c2ccccc2CCc2ccccc21,Potency,[2],inactive
Cc1nnc2n1-c1sc(CCC(=O)N3CCOCC3)cc1C(c1ccccc1Cl)=NC2,Potency,[2],inactive
CCCCC1C(=O)NC(=O)N(C2CCCCC2)C1=O (stereo unspecified),Potency,[2],inactive
NC1(c2ccccc2)CCCCC1,Potency,[2],inactive
OC(O)C(Cl)(Cl)Cl,Potency,[2],inactive
same,Potency,[3],inactive
CCCN(CCC)CCc1c[nH]c2ccccc12,Potency,[2],inactive
COc1cc(CC(C)N)c(OC)cc1Br (stereo unspecified),Potency,[2],inactive
c1cc2c(c(N3CCNCC3)c1)OCCO2,Potency,[2],inactive
same,Potency,[3],inactive
same,Potency,[4],inactive
CC(C)C(Br)C(=O)NC(N)=O (stereo unspecified),Potency,[2],inactive
same,Potency,[3],inactive
CCN(CC)C(C)C(=O)c1ccccc1 (stereo unspecified),Potency,[2],inactive
same,Potency,[3],inactive
same,Potency,[4],inactive
C[C@H]1CNCCc2ccc(Cl)cc21,Potency,[2],inactive
COP(=S)(OC)Oc1ccc(S(N)(=O)=O)cc1,Potency,[2],inactive
ClC1=C(Cl)C2(Cl)C(CBr)CC1(Cl)C2(Cl)Cl (stereo unspecified),Potency,[2],inactive
same,Potency,[3],inactive
CN(C)CCc1c[nH]c2ccc(O)cc12,Potency,[2],inactive
O=C(O)CNC(=O)c1ccccc1I,Potency,[2],inactive
O=C(O)c1nn(Cc2ccc(Cl)cc2Cl)c2ccccc12,outcome,[5],inactive
same,outcome,[6],inactive
same,outcome,[7],inactive
same,outcome,[8],inactive
same,outcome,[11],inactive
same,outcome,[12],inactive
same,outcome,[13],inactive
NC(=O)CN1CCCC1=O,outcome,[5],inactive
same,outcome,[6],inactive
same,outcome,[7],inactive
same,outcome,[8],inactive
